SW480 rerep: DNA re-replication induction in SW480 cells; Potency, µM (series often up to 46.1 µM), usual class: activators; SW480 DNA re-replication, Hoechst DNA content imaging, 48 h; AID 624297; hit rate 1.8% among 340,000; further: nearly all actives have a fitted effect of over 55% in size
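Compounds, transferred as 23 nL by pin tool, were incubated with cells for 48 hr; DNA content per nucleus was then quantified by Hoechst staining and fluorescence plate imaging.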
HT1080 IDH1KD tx: toxicity to HT-1080 IDH1 knockdown cells (counter line). hit rate 2% among 360,000. Potency, µM (series often up to 46.1 µM), actives largely listed as cytotoxic. AID 686971. HT-1080 IDH1 knockdown viability, ATP luminescence, 48 h
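After a 2 h attachment period, IDH1KD HT-1080 cells took pin-transferred compound for 48 h at 37 °C; ATP-based luminescence after 10 min room-temperature reagent incubation reported viability.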
HT1080NT lethal: kills 2HG-producing HT-1080-NT fibrosarcoma cells; HT-1080-NT fibrosarcoma viability, CellTiter-Glo ATP luminescence, 48 h; Potency, µM (series often up to 46.1 µM), actives largely listed as cytotoxic; hit rate 1.6% among 360,000; AID 686970;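 further: NT is the 2HG producing partner of a matched IDH1 knockdown line; nearly all actives have a fitted effect of over 55% in size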
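Compounds were tested in concentration-response format on HT-1080-NT cells for 48 hours at 37 degrees C. Cell viability came from CellTiter-Glo luminescence; curves were classified by r2, response magnitude and activity.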
KB-3-1 cytotox: KB-3-1 parental cell cytotoxicity | KB-3-1 viability, CellTiter-Glo ATP luminescence, 72 h | Potency, µM (highest dose often 46.1 µM), hits mostly cytotoxic | hit rate 1.4% among 400,000 | AID 1347075; further: nearly all actives have a fitted effect of over 60% in size
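Cytotoxicity in the drug-sensitive parental line KB-3-1 was scored as loss of CellTiter-Glo luminescence following 72 h incubation with compound. Values come from curve fitting of normalized concentration-response data.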
MCF10A rereplic: induces DNA re-replication in MCF 10a normal breast cells; MCF 10A DNA re-replication, Hoechst nuclear intensity, 48 h; Potency, µM (highest dose often 46.1 µM), usual class: activators; hit rate 2.9% among 350,000; further: nearly all actives have a fitted effect of over 50% in size
KB-V1 MDR tox: kills drug-selected multidrug resistant KB-V1 cells; KB-V1 MDR cells viability, CellTiter-Glo, 72 h; Potency, µM (doses to about 46.1 µM), most hits filed as cytotoxic; AID 1347076; hit rate 3.4% among 400,000; further: nearly all actives have a fitted effect of over 60% in size
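Following 72 h at 37 degrees C with compound, KB-V1 cell viability was read by CellTiter-Glo luminescence, medium being phenol-red-free DMEM plus 10% FBS; concentration-response parameters came from normalized, curve-fitted qHTS data.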
Hits are given with their value; - = inactive; ? = inconclusive; . = no result given. An excerpt weighted towards active compounds, which were near 7.9% of everything screened. The call rests on the fitted dose curve; in most records, active means well fitted curve in the direction sought with a large enough effect; inconclusive means small, poorly fitted or top-dose-only effect, or another doubt; inactive means no such curve, though single readings can be large; an effect the other way counts as inactive or inconclusive.

SMILES | SW480 rerep | HT1080 IDH1KD tx | HT1080NT lethal | KB-3-1 cytotox | MCF10A rereplic | KB-V1 MDR tox
COc1ccc(C2=NC(c3ccccc3)CO2)cc1 (centres undefined) | - | . | . | . | - | .
C[C@H](O)[C@@H]1C(=O)N2CCc3ccc(N4CCN(C)CC4)cc3[C@@H]2C[C@@H]1N(C)C(=O)c1ccco1 | . | - | - | - | . | -
O=C(NCc1ccccc1)c1cc2ccccc2o1 | - | - | - | - | - | ?
COc1ccccc1C(=O)OCC(=O)NC12CC3CC(CC(C3)C1)C2 | - | - | - | - | - | -
COc1ccc(CN(C)CC(O)COC(c2ccc(OC)cc2)c2ccc(OC)cc2)cc1 (centres undefined) | ? | ? | 21µM | - | ? | ?
O=C1CN(C(=O)c2ccc(S(=O)(=O)N3CCCC3)cc2)C(c2ccccc2)c2cc(Cl)ccc2N1 (centres undefined) | . | . | . | - | . | -
Cc1cc(Br)ccc1OCCn1ccnc1 | - | - | - | - | - | 16µM
CC(=O)Nc1c(I)c(C(=O)N[C@H]2C(O)O[C@H](CO)[C@@H](O)[C@@H]2O)c(I)c(N(C)C(C)=O)c1I (some centres undefined) | - | - | ? | - | - | -
O=C(CCCc1ccccc1)NCCc1ccccc1 | - | - | - | - | - | -
Cc1ccc(S(=O)(=O)NCCc2nnc3ccc(SCC(=O)Nc4ccc(OC(F)(F)F)cc4)nn23)cc1 | . | . | . | - | . | -
COc1cc(C(=O)c2cc3c(cc2C)OCO3)cc(OC)c1OC | . | ? | ? | 0.16µM | . | 0.41µM
Cc1ccc(C(=O)NCC(c2ccc3c(c2)OCO3)N2CCOCC2)cc1C (centres undefined) | . | . | . | - | . | -
CCOc1ccc(N(Cc2cc3cc(C)ccc3[nH]c2=O)S(=O)(=O)c2ccccc2)cc1 | - | - | - | - | - | -
Cc1ccc(-c2nn(-c3ccccc3)cc2/C=C/C(=O)Nc2nccs2)cc1 | - | 9.2µM | 16µM | - | ? | -
O=c1[nH]c(NNC(=S)NCc2ccccc2)nc2c1C1(CCCCC1)Cc1ccccc1-2 | - | - | - | - | 12µM | -
COC(=O)[C@]12CCCCC=C1N(CCc1ccc(OC)c(OC)c1)C(=O)[C@H](CC(=O)NCc1ccc(C)o1)C2 | . | - | - | - | . | ?
COc1ccc2[nH]c3c(c2c1)CCN1C(=O)N([C@@H](C)C(=O)NCCc2ccc(F)cc2)C(=O)[C@]31C | ? | - | - | 12µM | ? | ?
Clc1ccc(-n2ncc3c(NCc4ccco4)ncnc32)cc1 | ? | ? | - | 5µM | ? | ?
CCOc1ccc(CCNC(=O)c2ccc3ccccc3n2)cc1OCC | - | - | - | ? | ? | -
Cc1ccc(C(=O)Cn2c(C(=O)/C=C/c3ccccc3)nc3ccccc32)cc1 | ? | ? | ? | ? | 23µM | 13µM
CN(C)S(=O)(=O)c1cccc(N=C2NN=C(c3ccccc3)CS2)c1 | 13µM | ? | ? | ? | - | ?
O=C1NC(Cc2ccc(O)cc2)c2nc3cc(F)c(F)cc3c(=O)n2-c2ncccc21 (centres undefined) | . | 21µM | ? | - | . | -
COc1cccc(C(Nc2ccccc2)c2ccc3ccc(C)nc3c2O)c1 (centres undefined) | . | 7.31µM | 10.3µM | ? | . | ?
CN(Cc1c(C(=O)N/N=C/c2cccc(O)c2)nnn1-c1nonc1N)C1CCCCC1 | - | - | - | - | - | ?
COc1cccc(CN2CCN(Cc3cccc(Oc4ccccc4)c3)CC2)c1OC | 23µM | - | - | - | 15µM | -
CCCC(C)NC(=O)Cc1ccc(S(=O)(=O)N2CCOCC2)s1 (centres undefined) | - | - | - | - | - | -
O=C1Nc2ccccc2CCC1Sc1nnc(-c2ccc(Cl)cc2)s1 (centres undefined) | - | - | ? | 21µM | - | 18µM
Cc1ccc(-c2cc(-c3ccc(Cl)cc3)c(C#N)c(N)n2)o1 | 2.6µM | - | - | - | 2.9µM | -

Source: PubChem
